We go through 40 compounds from PubChem BioAssay (NCI).

SMILES strings stand for the structures. This is part of a sample that, as a whole, favours compounds with a hit. Of some 83,000 tested, about 20% had one in any assay.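 Compound tested at a single concentration for 48 hours in 96-well plates; a percent growth value below 10 was scored as active.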 A number with no mark means an inactive call. Activity calls are given as the source filed them.

The experiment relates to HL-60(TB) leukemia. The experiment is described as follows: NCI-60 one-dose screen, 48 h (100 = growth as untreated, 0 = no growth, -100 = all killed). As to conditions: 10 µM unless noted.
As for `CCc1ccc(SC2c3ccc(N(CC)CC)cc3Oc3nc(N)c(C#N)c(N)c32)cc1` (stereo not given), the growth was -12.5% (active). As to `N#Cc1c(-c2cccs2)cc(-c2cnccn2)nc1SCC(=O)N/N=C/c1ccc(Cl)cc1`, the growth is 110%. The figure for `Cc1ccc(CSc2nc(-c3ccc(Cl)cc3)c(C#N)c(N3CCNCC3)n2)cc1` is 43.3%; for `COc1ccc(/C=C/C(=O)c2cccc(NC(=O)CSc3nc4ccccc4c(=O)n3-c3ccccc3)c2)cc1OC` it is 98.9%; for `CCOC(=O)C1=C(C)N=C2Sc3ccccc3N2C1c1ccccc1` (stereo not given) it is 61.9%.

Turning to `O=C(O)c1ccc(-n2cc(CNc3ccc(F)cc3)c(-c3ccc(C(F)(F)F)cc3)n2)cc1`, the growth was 87.1%. Take `O=C1c2c(c3c4cc(Br)ccc4[nH]c3c3ccc4ccccc4c23)C(=O)N1CCN1CCNCC1`: the growth is 62.3%. Take `CC[C@H](CO)Nc1ccc2ncc(C#Cc3cncc(C(=O)Nc4ccc(CN5CCN(C)CC5)c(C(F)(F)F)c4)c3)n2n1`: the growth is -46.3% (active). Consider `COC[C@]12CCC(C)(C)C[C@H]1C1=CC[C@@H]3[C@@]4(C)CCCNC(C)(C)[C@@H]4CC[C@@]3(C)[C@]1(C)CC2`, for which the growth is -65.3% (active). `COc1ccc2c(c1)c(-c1nn3cc(-c4ccncc4)nc3s1)cn2C`: the growth was -25.5% (active).

With `O=C(O)c1ccc(-n2cc(CNc3cc(F)c(F)c(F)c3)c(-c3cccc(F)c3)n2)cc1`, the growth is 108%.

For the compound `Clc1ccc(CSc2nnc(-c3ccc(Cl)cc3)n2-c2ccccc2)cc1`, the growth is 90.9%. With `O=C(CCCCCCNC(=O)C(O)(O)C(F)(F)F)Nc1ccc(-c2ccccc2)cc1`, the growth is 13.1%. On to `C#CCn1cc(/C=N/Nc2nc(-c3ccc(Br)cc3)cs2)c2ccccc21`, for which the growth was 107%.

Regarding `COc1cc2nc(Cl)nc(Nc3cccc(C4=Nc5c(N)nc(N)nc5NC(c5ccccc5)C4)c3)c2cc1OC` (stereo not given), the growth was 66.4%.

`CC1=C(C)C(=O)C(Nc2ccc3c(c2)OCO3)=C(Br)C1=O`: the growth was 44.2%. `Nc1ncc(-c2ccc3ncnc(N4CCc5cc(F)c(Cl)cc54)c3c2)cc1CO`: the growth was -23.4% (active). As to `CN(C)CCCOc1c2ccc(Cl)cc2nc2c1oc1ccccc12`, the growth was -19.3% (active). `O=C(Nc1ccc(N=Cc2c(O)[nH]c3ccccc23)cc1)Nc1nccs1`: the growth was 42%.

Regarding `C#Cc1nc(C2=C(C)C(OC(C)=O)/C(=N/OC(C)=O)C2)cs1` (stereo not given), the growth is -43.9% (active). `CCCCCC[n+]1ccc(SCC(=O)n2ccc3ccccc32)c2ccccc21`: the growth was 74.8%. As to `COc1ccc(/C=N/NC(=O)c2cn(C3CC3)c3c(OC)c(N4CC5CCCNC5C4)c(F)cc3c2=O)cc1` (stereo not given), the growth is 80.6%. `Cc1ccc(-n2cc(/C=C/C(=O)c3ccc(S(C)(=O)=O)cc3)c(-c3ccc(S(C)(=O)=O)cc3)n2)cc1`: the growth was 69.4%. On to `CC[C@H](CC[C@@H](C)[C@H]1CC[C@H]2[C@@H]3CC(=O)C4=CC(=O)/C(=C/c5ccc([N+](=O)[O-])cc5)C[C@]4(C)[C@H]3CC[C@]12C)C(C)C`, for which the growth was 83.5%. Take `C=C(C=O)[C@@H]1CC[C@]2(COC(C)=O)CC[C@]3(C)C(CC[C@@H]4[C@@]5(C)CC[C@H](OC(C)=O)C(C)(C)[C@@H]5CC[C@]43C)[C@@H]12` (stereo not given in full): the growth was -10.9% (active).

With `COc1ccc(-c2nc3cc(Cl)c(Cl)cc3n2CC(=O)N=Nc2c(O)[nH]c3ccc(Cl)cc23)cc1`, the growth is 59.7%. Take `C#C[C@]1(O)CC[C@H]2[C@@H]3CC=C4c5sc(Nc6ccc(OC)nc6)nc5CC[C@]4(C)[C@H]3CC[C@@]21C`: the growth was 10.1%. In the case of `O=C(NNc1nc2cc(F)ccc2n2c(CN3CCC(O)C3)ccc12)c1cnccn1` (stereo not given), the growth was -14.8% (active). In the case of `CN1CCN(Cc2ccc(NC(=O)c3cncc(C#Cc4cnc5ccc(O[C@H]6CCOC6)nn45)c3)cc2C(F)(F)F)CC1`, the growth is -41.2% (active). As to `CCOC(=O)C1=C(C)Nc2nc3ccccc3n2C1c1cccc(Br)c1` (stereo not given), the growth is 22.8%. In the case of `COc1ccc(/C=N/NC(=O)c2c(N)nn(C)c2Nc2ccccc2)cc1`, the growth was 15.5%. In the case of `COc1ccccc1NC1=C(Cl)C(=O)c2nc(C)ccc2C1=O`, the growth is -48% (active). In the case of `CN1CCC[C@]2(C)[C@H]3CC[C@@H]4[C@@H]5[C@H]6OC[C@@]5(CCC6(C)C)CC[C@@]4(C)[C@]3(C)CC[C@H]2C1(C)C`, the growth was 30.6%.

Take `Cc1ccc(NC(=O)c2ccc(CN3CCN(C)CC3)c(I)c2)cc1Oc1ccc(-c2[nH]nc3ncnc(N)c23)cc1`: the growth was 118%. Consider `C=CCn1c(SCC(=O)Nc2ccc(C(=O)/C=C/c3ccc(Cl)cc3)cc2)nnc1-c1c[nH]c2ccccc12`, for which the growth is 87.5%. `CCOC(=O)c1c(Nc2ccccc2)nn2c(-c3cccs3)ccnc12`: the growth is 74.9%.

`Cn1cc(-c2nc(N)nnc2-c2c[nH]c3ccc(Br)cc23)c2cc(F)ccc21`: the growth was 75.3%.

Consider `COc1cc(C(=O)c2cc(C(C)=O)c3c4ccccc4ccn23)cc(OC)c1OC`, for which the growth was 32.9%. In the case of `CC(O)C(NC(=O)C1CCCN1C(=O)CNC(=O)C1CC(=O)NCC(=O)NC(Cc2c[nH]c3ccccc23)C(=O)NC(Cc2ccc(O)cc2)C(=O)NCC(=O)NC(CO)C(=O)NC(CCC(N)=O)C(=O)NC(Cc2c[nH]c3ccccc23)C(=O)N1)C(=O)NCC(=O)NC(CCC(N)=O)C(=O)NC(CCCNC(=N)N)C(=O)NC(CC(=O)O)C(=O)O` (stereo not given), the growth is 99.7%.

Regarding `Cc1ccc(Nc2nc(SC(C)C)nc(-c3ccccc3)c2C#N)cc1`, the growth is 118%.
